# Test results: PubChem BioAssay (EPA / NIEHS)
# Some compounds were tested as several samples or in several runs, with calls that do not always agree. Calls of active or inactive are those of the source. How the source made its calls: active means hit-call score of the fitted dose curve at least 0.9, where 1 is the maximum; inactive means score below 0.9.
# Read-out: Plasminogen activator inhibitor-1 (PAI1), SERPINE1 (gene 5054)
# Assay: BSK_BE3C_PAI1: BioMAP Diversity Plus: BE3C Assay for Plasminogen activator inhibitor-1 (PAI1) Biomarker Activity (AID 2283037)
# Settings: primary human bronchial epithelial cells; actives raise or lower the signal
# Protocol: BSK_BE3C is a cell-based, multiplexed-readout assay that uses bronchial epithelial cell, a human lung primary cell, with measurements taken at 24 hours after chemical dosing in a 96-well plate.BSK_BE3C_PAI1 is an assay component measured in the BSK_BE3C assay. It measures PAI-1 antibody related to regulation of gene expression using ELISA technology.Data from the assay component BSK_BE3C_PAI1 was analyzed into 1 assay endpoint. This assay endpoint, BSK_BE3C_PAI1, was analyzed with bidirectional fitting relative to DMSO as the negative control and baseline of activity. Using a type of binding reporter, gain or loss-of-signal activity can be used to understand changes in the signaling as they relate to the gene SERPINE1. Furthermore, this assay endpoint can be referred to as a primary readout, because this assay has produced multiple assay endpoints where this one serves a signaling function. To generalize the intended target to other relatable targets, this assay endpoint is annotated to the cytokine intended target family, where the subfamily is plasmogen activator inhibitor.
# The levels of cell surface (or secreted, indicated by the prefix "s") biomarker endpoints were measured by ELISA. Overt cytotoxicity to cells in confluent adherent cultures (all systems other than the BT system) was assessed by measuring total protein levels using sulforhodamine B (SRB) staining in parallel cultures at the time of biomarker measurements, indicated as SRB endpoints. For proliferation assays for adherent cell types, individual cell types are cultured at sub-confluence and relative cell numbers quantified by SRB staining at time points optimized for each system (48 h: 3C and CASM3C systems; 72 h: BT and HDF3CGF systems; 96 h: SAg system). SRB was performed by staining cells with 0.1% SRB after fixation with 10% TCA and reading wells at 560 nm.Viability and proliferation of PBMC (T cells) was quantified by Alamar Blue reduction for the SAg and BT systems. For PBMC viability (referred to as PBMC Cytotoxicity within the assay endpoint names), cells were plated (75,000/well in a 96-well plate) and then chemical samples added for 1 h before addition of activators, SEB and TSST-1 (20 ng/mL final concentration each). Cells were incubated for 90 h. Then, Alamar Blue (20 uL/well) (Invitrogen, Cat DAL1100) was added for 6 h, and the plates were read with a fluorescence microplate reader at 546/580 nm (excitation/emission). For PBMC proliferation, cells were plated and activated as above but incubated for only 16 h prior to addition of Alamar Blue. Plates were read after 6 h.
SMILES,outcome,AC50
OCCNCCO,inactive,
FC(F)=C(F)C(F)(F)C(F)(F)C(F)(F)C(F)(F)C(F)(F)C(F)(F)F,inactive,
Cn1cc[nH]c1=S,inactive,
CCCc1ccccc1,inactive,
Cc1nc(-c2ccccn2)ncc1C(=O)Nn1cc(C)c2cc(F)ccc21,inactive,
CCCCCCCCCCCCCCCCOS(=O)(=O)O,,15.1 µM (active)
CCCCCCCCN(C)C,inactive,
CCOC(N)=O,inactive,
O=C(NO)C1(NS(=O)(=O)c2ccc(Oc3ccc(F)cc3)cc2)CCOCC1,inactive,
CCN(CC)C(=S)SSC(=S)N(CC)CC,,27.9 µM (active)
CCCCCOC(C)=O,inactive,
O=C(O)[C@H](O)[C@@H](O)C(=O)O,inactive,
Nc1ccn([C@@H]2O[C@H](CO)[C@@H](O)[C@@H]2O)c(=O)n1,inactive,
CCCCCCCCCC,inactive,
O=C1CN(N=Cc2ccc([N+](=O)[O-])o2)C(=O)N1,inactive,
COCc1nnc(-c2ccc[n+]([O-])c2)n1-c1c(Cl)c(Cl)cc2[nH]c(=O)c(=O)[nH]c12,inactive,
Cc1cccc(O)c1C,inactive,
OCc1c[nH]c2ccccc12,,0.0716 µM (active)
C=CN1CCCC1=O,inactive,
Cc1nccn1-c1ccc(Sc2cccc(C3(C(N)=O)CCOCC3)c2)cc1,inactive,

SMILES,outcome,AC50
NC(=O)NN=Cc1ccc([N+](=O)[O-])o1,inactive,
C[Si](C)(C)C(F)(F)C(F)(F)C(F)(F)F,inactive,
CNC(C)=O,inactive,
C=CCc1cc(S(=O)(=O)c2ccc(O)c(CC=C)c2)ccc1O,,10.8 µM (active)
O=C(Cl)C(F)(F)C(F)(F)C(F)(F)C(=O)Cl,inactive,12.2 µM (active)
COc1cc(C(C)C)c2c(c1)S(=O)(=O)N(COc1cc(=O)n3cccc(OCCN4CCCCC4)c3n1)C2=O,,8.4 µM (active)
CCCCN1C(=O)[C@@H]([C@H](O)C2CCCCC2)NC(=O)C12CCN(Cc1ccc(Oc3ccc(C(=O)O)cc3)cc1)CC2,inactive,
O=S1(=O)CCCO1,inactive,
CC[C@H](C)C(=O)O[C@H]1C[C@H](O)C=C2C=C[C@H](C)[C@H](CC[C@@H](O)C[C@@H](O)CC(=O)O)[C@H]21,inactive,
C[C@@H](Oc1ccc(CNC(=O)c2cccnc2Oc2ccc3c(c2)OCO3)c(F)c1)C(=O)O,inactive,
CC(C)CC(C)O (stereo not given),inactive,
CCc1ccc(O)c(C(C)(C)C)c1,inactive,
S=P(N1CC1)(N1CC1)N1CC1,inactive,
NC(=O)N1c2ccccc2C=Cc2ccccc21,inactive,
OC[C@H]1O[C@@H]2O[C@H]3[C@H](O)[C@@H](O)[C@@H](O[C@H]4[C@H](O)[C@@H](O)[C@@H](O[C@H]5[C@H](O)[C@@H](O)[C@@H](O[C@H]6[C@H](O)[C@@H](O)[C@@H](O[C@H]7[C@H](O)[C@@H](O)[C@@H](O[C@H]1[C@H](O)[C@H]2O)O[C@@H]7CO)O[C@@H]6CO)O[C@@H]5CO)O[C@@H]4CO)O[C@@H]3CO,inactive,
CCCCCCCC/C=C\CCCCCCCC(=O)OC[C@@H](O)[C@H]1OC[C@H](O)[C@H]1O,inactive,
FC(F)(F)C(F)(F)C(F)(F)C(F)(F)C(F)(F)C(F)(F)I,inactive,
OCCC(F)(F)C(F)(F)C(F)(F)C(F)(F)F,inactive,
CC(C)c1nnc2ccc(-c3ocnc3-c3cc(F)ccc3F)cn12,inactive,
